Holding throughout (assay): DAPPL (digital affinity profiling via proximity ligation, sequencing); 10 mM Tris-HCl pH 7.5, 50 mM NaCl, 1 mM DTT, 4% glycerol, room temperature, 30 min; GST-TFs on glutathione beads, 16-mer random dsDNA library, 0.1% formaldehyde crosslink after washing; high values mean tight binding
Common to all, as to details: protein: recombinant; tags: N-terminal GST; dsDNA, one strand shown

One assay concerns the target T1, FLI1 (Homo sapiens, UniProt Q01543 1-452).
T1 sequence: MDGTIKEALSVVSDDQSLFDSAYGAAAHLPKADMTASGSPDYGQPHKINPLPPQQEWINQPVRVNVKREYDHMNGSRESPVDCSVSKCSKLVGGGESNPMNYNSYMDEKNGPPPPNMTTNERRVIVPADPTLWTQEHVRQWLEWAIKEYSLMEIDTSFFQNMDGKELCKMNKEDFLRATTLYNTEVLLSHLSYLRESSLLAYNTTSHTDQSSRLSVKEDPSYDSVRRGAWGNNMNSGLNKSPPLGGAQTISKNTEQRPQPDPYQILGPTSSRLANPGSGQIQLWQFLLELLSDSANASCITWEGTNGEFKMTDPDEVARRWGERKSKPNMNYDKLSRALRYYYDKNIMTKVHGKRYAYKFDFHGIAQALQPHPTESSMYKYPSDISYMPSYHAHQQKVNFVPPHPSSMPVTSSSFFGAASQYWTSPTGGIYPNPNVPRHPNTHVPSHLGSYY
In a few lines:
(§1)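 Yeast served to express human transcription factors as GST fusions, which were then captured on glutathione beads and labelled with DNA barcodes. Pooled with a tag-only sample, they were incubated with 200 nmole of a 16-mer random double-stranded DNA library for 30 min at room temperature in Tris/NaCl/DTT/glycerol buffer, washed, crosslinked with 0.1% formaldehyde, ligated by proximity, amplified by PCR and sequenced. Dividing each hexamer's read frequency for a factor by its frequency for the tag-only sample gives the binding signal.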

The target of a further assay is T2, ELK1 (Homo sapiens, UniProt P19419 1-428).
T2 sequence: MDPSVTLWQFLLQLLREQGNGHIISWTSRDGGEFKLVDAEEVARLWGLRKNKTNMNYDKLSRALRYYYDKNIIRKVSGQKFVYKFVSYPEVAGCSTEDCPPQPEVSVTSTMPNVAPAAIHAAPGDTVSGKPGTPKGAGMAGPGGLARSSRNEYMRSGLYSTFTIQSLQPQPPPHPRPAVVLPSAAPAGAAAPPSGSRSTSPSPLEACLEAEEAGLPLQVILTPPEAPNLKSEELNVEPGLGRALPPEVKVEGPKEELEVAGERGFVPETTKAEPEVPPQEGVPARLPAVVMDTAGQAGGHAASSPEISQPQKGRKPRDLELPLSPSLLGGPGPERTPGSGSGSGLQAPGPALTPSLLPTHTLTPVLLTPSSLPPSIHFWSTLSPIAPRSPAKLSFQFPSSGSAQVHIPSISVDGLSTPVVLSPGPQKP
Put shortly:
as §1

A further assay addresses T3, GABPA (Homo sapiens, UniProt Q06546 1-454).
T3 sequence: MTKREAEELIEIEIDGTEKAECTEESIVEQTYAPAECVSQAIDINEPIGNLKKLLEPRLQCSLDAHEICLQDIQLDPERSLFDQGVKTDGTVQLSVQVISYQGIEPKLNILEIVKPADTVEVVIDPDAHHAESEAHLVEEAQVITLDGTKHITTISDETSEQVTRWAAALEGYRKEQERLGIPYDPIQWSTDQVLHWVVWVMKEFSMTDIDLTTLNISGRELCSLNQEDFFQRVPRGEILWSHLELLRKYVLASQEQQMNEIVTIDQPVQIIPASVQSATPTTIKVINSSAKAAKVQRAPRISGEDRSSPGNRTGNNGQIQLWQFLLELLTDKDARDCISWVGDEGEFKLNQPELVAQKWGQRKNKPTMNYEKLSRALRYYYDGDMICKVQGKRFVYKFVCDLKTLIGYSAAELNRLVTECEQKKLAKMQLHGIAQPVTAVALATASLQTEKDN
Put shortly:
as §1

For another assay, the target named is T4, ERG (Homo sapiens, UniProt P11308 1-479).
T4 sequence: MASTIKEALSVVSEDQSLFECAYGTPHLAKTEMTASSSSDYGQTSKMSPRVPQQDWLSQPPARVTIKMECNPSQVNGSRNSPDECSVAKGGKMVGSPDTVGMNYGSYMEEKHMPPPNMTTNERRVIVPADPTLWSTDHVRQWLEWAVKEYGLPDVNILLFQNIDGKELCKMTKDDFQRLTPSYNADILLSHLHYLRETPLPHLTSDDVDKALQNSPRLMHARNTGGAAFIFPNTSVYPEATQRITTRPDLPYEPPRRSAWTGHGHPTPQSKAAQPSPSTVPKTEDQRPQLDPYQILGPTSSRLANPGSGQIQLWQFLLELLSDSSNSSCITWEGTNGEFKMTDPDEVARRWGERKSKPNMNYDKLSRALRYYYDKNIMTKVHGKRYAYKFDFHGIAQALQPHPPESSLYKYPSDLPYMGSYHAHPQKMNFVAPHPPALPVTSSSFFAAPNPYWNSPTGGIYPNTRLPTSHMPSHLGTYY
In a few lines: as §1

Another assay concerns the target ELF1 (Homo sapiens, UniProt P32519 1-619). Put shortly:
as §1

The target of the next assay is T5, EHF (Homo sapiens, UniProt Q9NZC4 1-300).
T5 sequence: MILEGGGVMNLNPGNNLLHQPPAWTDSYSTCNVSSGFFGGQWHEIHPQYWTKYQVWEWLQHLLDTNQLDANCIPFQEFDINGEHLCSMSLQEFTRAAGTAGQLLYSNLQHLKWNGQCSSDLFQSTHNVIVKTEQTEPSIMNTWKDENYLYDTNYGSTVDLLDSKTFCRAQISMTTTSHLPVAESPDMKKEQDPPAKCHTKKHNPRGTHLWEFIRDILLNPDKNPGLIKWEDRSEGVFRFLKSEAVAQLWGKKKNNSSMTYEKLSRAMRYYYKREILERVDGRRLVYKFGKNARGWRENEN
Put shortly:
as §1

For a further assay, the target named is SPI1 (Homo sapiens, UniProt P17947 1-270). Put shortly:
as §1

The target of a further assay is SPIB (Homo sapiens, UniProt Q01892 1-262). In a few lines: as §1
Chain of SPIB (Q01892 whole entry): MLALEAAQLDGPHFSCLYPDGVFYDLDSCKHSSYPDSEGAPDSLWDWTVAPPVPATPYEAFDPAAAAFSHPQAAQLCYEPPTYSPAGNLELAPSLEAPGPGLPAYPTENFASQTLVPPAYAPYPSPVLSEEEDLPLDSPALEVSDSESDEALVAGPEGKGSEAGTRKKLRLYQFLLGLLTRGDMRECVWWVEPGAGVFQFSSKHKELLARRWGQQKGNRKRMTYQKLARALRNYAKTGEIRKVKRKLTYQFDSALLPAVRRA
For a further assay, the target named is T6, ELK3 (Homo sapiens, UniProt P41970 1-407).
T6 sequence: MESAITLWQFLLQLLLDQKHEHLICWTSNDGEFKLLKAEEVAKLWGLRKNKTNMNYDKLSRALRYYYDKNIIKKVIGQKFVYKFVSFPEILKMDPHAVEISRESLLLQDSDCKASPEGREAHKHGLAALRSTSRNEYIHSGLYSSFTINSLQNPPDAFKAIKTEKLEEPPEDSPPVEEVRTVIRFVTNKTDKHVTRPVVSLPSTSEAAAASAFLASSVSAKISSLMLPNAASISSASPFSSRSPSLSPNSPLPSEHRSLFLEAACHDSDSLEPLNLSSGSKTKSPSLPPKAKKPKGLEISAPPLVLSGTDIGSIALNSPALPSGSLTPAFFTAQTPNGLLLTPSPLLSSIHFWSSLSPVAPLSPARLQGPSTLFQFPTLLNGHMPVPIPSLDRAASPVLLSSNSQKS
Put shortly: as §1

These results are taken from publication PMC7862700, “An all-to-all approach to the identification of sequence-specific readers for epigenetic DNA modifications on cytosine”.

Chain of ELF1 (P32519 whole entry): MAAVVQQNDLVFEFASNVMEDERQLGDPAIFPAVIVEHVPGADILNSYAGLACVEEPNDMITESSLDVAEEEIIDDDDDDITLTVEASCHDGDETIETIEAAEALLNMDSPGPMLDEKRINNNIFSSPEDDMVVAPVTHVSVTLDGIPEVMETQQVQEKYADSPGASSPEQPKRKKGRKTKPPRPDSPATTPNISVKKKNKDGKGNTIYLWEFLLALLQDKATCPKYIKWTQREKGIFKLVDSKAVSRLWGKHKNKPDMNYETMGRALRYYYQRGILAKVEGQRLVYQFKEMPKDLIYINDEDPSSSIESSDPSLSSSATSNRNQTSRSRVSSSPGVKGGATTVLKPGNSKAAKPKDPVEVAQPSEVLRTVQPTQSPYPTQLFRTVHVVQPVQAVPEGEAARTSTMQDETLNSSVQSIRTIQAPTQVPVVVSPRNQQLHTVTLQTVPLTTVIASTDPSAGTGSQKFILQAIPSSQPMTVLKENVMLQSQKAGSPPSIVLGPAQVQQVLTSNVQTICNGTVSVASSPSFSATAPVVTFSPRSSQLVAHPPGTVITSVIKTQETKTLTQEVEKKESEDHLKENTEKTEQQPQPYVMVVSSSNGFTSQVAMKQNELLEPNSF

As to CATCTA, the binding signal in the assay with FLI1 is 1.22 fold enrichment (6-mer frequency, TF over GST control); with ELK1, 1.3 fold enrichment (6-mer frequency, TF over GST control); with GABPA, 1.25 fold enrichment (6-mer frequency, TF over GST control); with ERG, 1.11 fold enrichment (6-mer frequency, TF over GST control); with ELF1, 1.25 fold enrichment (6-mer frequency, TF over GST control); with EHF, 1.18 fold enrichment (6-mer frequency, TF over GST control). Besides, the binding signal in the assay with SPI1 is 1.16 fold enrichment (6-mer frequency, TF over GST control); with SPIB, 1.17 fold enrichment (6-mer frequency, TF over GST control); in the assay with ELK3 it was 1.13 fold enrichment (6-mer frequency, TF over GST control).

In the case of TAAAAT, the binding signal in the assay with FLI1 is 1.17 fold enrichment (6-mer frequency, TF over GST control); with ELK1, 1.2 fold enrichment (6-mer frequency, TF over GST control); in the assay with GABPA it was 1.25 fold enrichment (6-mer frequency, TF over GST control); with ERG, 1.19 fold enrichment (6-mer frequency, TF over GST control); in the assay with ELF1, 1.24 fold enrichment (6-mer frequency, TF over GST control); with EHF it was 1.1 fold enrichment (6-mer frequency, TF over GST control). The binding signal with SPI1 was 1.25 fold enrichment (6-mer frequency, TF over GST control); in the assay with SPIB, 1.2 fold enrichment (6-mer frequency, TF over GST control); with ELK3, 1.1 fold enrichment (6-mer frequency, TF over GST control).

Regarding AACTCA, the binding signal with FLI1 is 1.35 fold enrichment (6-mer frequency, TF over GST control); in the assay with ELK1, 1.27 fold enrichment (6-mer frequency, TF over GST control); in the assay with GABPA, 1.25 fold enrichment (6-mer frequency, TF over GST control); with ERG it was 1.12 fold enrichment (6-mer frequency, TF over GST control); in the assay with ELF1, 1.23 fold enrichment (6-mer frequency, TF over GST control); in the assay with EHF it was 1.18 fold enrichment (6-mer frequency, TF over GST control). The binding signal was 1.25 fold enrichment (6-mer frequency, TF over GST control) with SPI1; 1.23 fold enrichment (6-mer frequency, TF over GST control) with SPIB; 1.36 fold enrichment (6-mer frequency, TF over GST control) in the assay with ELK3.

On to CCCTTA, for which the binding signal is 1.29 fold enrichment (6-mer frequency, TF over GST control) in the assay with FLI1; 1.24 fold enrichment (6-mer frequency, TF over GST control) with ELK1; 1.24 fold enrichment (6-mer frequency, TF over GST control) with GABPA; 1.28 fold enrichment (6-mer frequency, TF over GST control) with ERG; 1.3 fold enrichment (6-mer frequency, TF over GST control) with ELF1; 1.32 fold enrichment (6-mer frequency, TF over GST control) with EHF. In addition, the binding signal was 1.31 fold enrichment (6-mer frequency, TF over GST control) in the assay with SPI1; 1.35 fold enrichment (6-mer frequency, TF over GST control) with SPIB; 1.25 fold enrichment (6-mer frequency, TF over GST control) with ELK3.

As for TTAAAA, the binding signal with FLI1 is 1.19 fold enrichment (6-mer frequency, TF over GST control); in the assay with ELK1 it was 1.15 fold enrichment (6-mer frequency, TF over GST control); in the assay with GABPA, 1.19 fold enrichment (6-mer frequency, TF over GST control); with ERG, 1.15 fold enrichment (6-mer frequency, TF over GST control); with ELF1 it was 1.22 fold enrichment (6-mer frequency, TF over GST control); with EHF, 1.16 fold enrichment (6-mer frequency, TF over GST control). In addition, the binding signal was 1.33 fold enrichment (6-mer frequency, TF over GST control) with SPI1; 1.23 fold enrichment (6-mer frequency, TF over GST control) with SPIB; 1.22 fold enrichment (6-mer frequency, TF over GST control) in the assay with ELK3.

Take CAATCT: the binding signal with FLI1 is 1.24 fold enrichment (6-mer frequency, TF over GST control); with ELK1 it was 1.18 fold enrichment (6-mer frequency, TF over GST control); in the assay with GABPA, 1.18 fold enrichment (6-mer frequency, TF over GST control); with ERG, 1.13 fold enrichment (6-mer frequency, TF over GST control); in the assay with ELF1, 1.22 fold enrichment (6-mer frequency, TF over GST control); with EHF it was 1.17 fold enrichment (6-mer frequency, TF over GST control). The binding signal in the assay with SPI1 was 1.26 fold enrichment (6-mer frequency, TF over GST control); with SPIB, 1.23 fold enrichment (6-mer frequency, TF over GST control); in the assay with ELK3 it was 1.14 fold enrichment (6-mer frequency, TF over GST control).

As to AAAAAT, the binding signal with FLI1 is 1.28 fold enrichment (6-mer frequency, TF over GST control); with ELK1 it was 1.24 fold enrichment (6-mer frequency, TF over GST control); with GABPA, 1.31 fold enrichment (6-mer frequency, TF over GST control); in the assay with ERG it was 1.26 fold enrichment (6-mer frequency, TF over GST control); in the assay with ELF1 it was 1.31 fold enrichment (6-mer frequency, TF over GST control); with EHF it was 1.37 fold enrichment (6-mer frequency, TF over GST control). The binding signal is 1.29 fold enrichment (6-mer frequency, TF over GST control) in the assay with SPI1; 1.43 fold enrichment (6-mer frequency, TF over GST control) with SPIB; 1.39 fold enrichment (6-mer frequency, TF over GST control) with ELK3.
